Among the data in PMC7862700, “An all-to-all approach to the identification of sequence-specific readers for epigenetic DNA modifications on cytosine” are binding signal values, retold here.

Assay in all cases: DAPPL (digital affinity profiling via proximity ligation, sequencing); 10 mM Tris-HCl pH 7.5, 50 mM NaCl, 1 mM DTT, 4% glycerol, room temperature, 30 min; GST-TFs on glutathione beads, 16-mer random dsDNA library, 0.1% formaldehyde crosslink after washing; high values mean tight binding
One assay addresses T1, FLI1 (Homo sapiens, UniProt Q01543 1-452).
T1 sequence: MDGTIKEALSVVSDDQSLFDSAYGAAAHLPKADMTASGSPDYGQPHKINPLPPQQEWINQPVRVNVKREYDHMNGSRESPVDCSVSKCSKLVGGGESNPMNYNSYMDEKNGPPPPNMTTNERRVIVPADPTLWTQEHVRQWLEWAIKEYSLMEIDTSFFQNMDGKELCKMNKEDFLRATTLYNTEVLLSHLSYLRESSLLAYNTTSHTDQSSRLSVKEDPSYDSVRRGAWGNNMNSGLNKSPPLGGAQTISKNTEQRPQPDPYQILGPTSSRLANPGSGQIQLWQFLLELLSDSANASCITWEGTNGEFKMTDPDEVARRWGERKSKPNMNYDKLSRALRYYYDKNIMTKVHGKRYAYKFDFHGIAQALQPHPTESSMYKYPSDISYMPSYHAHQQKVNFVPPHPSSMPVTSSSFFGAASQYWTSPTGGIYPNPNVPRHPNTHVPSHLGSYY
As to conditions: protein: recombinant; tags: N-terminal GST; dsDNA, one strand shown. The essentials: (§1)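 Binding signal is each hexamer's read frequency for a factor divided by its frequency in the tag-only sample. The factors were GST-fused human transcription factors from yeast, captured on glutathione beads, DNA-barcoded and pooled with that sample. Pools were incubated with 200 nmole of a random double-stranded 16-mer DNA library in Tris/NaCl/DTT/glycerol buffer at room temperature for 30 min, then washed, crosslinked with 0.1% formaldehyde, proximity-ligated with BsaI/T4 ligase (1 h, 37 °C), PCR-amplified and sequenced on an Illumina NextSeq500.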

In another assay the target is T2, ELK1 (Homo sapiens, UniProt P19419 1-428).
T2 sequence: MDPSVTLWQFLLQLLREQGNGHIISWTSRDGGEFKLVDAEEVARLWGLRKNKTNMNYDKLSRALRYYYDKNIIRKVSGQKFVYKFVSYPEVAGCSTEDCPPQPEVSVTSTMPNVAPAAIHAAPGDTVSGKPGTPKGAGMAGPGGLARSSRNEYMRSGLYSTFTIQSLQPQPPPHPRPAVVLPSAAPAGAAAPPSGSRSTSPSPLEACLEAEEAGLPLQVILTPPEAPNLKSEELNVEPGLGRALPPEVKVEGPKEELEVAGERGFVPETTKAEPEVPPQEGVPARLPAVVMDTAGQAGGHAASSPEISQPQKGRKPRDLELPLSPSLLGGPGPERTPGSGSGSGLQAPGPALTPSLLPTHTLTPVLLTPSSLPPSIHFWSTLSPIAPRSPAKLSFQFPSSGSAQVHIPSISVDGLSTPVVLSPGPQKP
As to conditions: protein: recombinant; tags: N-terminal GST; dsDNA, one strand shown. The essentials: as §1

The target of a further assay is T3, GABPA (Homo sapiens, UniProt Q06546 1-454).
T3 sequence: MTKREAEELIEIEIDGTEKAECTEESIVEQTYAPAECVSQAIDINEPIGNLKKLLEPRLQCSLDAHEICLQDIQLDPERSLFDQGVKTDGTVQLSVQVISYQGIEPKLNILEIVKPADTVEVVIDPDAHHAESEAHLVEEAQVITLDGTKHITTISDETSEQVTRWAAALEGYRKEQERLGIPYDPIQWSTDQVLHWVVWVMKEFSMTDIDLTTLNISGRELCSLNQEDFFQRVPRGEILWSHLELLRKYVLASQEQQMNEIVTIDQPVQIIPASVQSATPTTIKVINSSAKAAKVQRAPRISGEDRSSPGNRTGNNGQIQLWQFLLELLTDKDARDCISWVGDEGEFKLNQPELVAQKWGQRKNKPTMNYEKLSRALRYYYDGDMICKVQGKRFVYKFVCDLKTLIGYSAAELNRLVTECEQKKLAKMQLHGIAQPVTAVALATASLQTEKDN
As to conditions: protein: recombinant; tags: N-terminal GST; dsDNA, one strand shown. The essentials:
as §1

Another assay addresses T4, ERG (Homo sapiens, UniProt P11308 1-479).
T4 sequence: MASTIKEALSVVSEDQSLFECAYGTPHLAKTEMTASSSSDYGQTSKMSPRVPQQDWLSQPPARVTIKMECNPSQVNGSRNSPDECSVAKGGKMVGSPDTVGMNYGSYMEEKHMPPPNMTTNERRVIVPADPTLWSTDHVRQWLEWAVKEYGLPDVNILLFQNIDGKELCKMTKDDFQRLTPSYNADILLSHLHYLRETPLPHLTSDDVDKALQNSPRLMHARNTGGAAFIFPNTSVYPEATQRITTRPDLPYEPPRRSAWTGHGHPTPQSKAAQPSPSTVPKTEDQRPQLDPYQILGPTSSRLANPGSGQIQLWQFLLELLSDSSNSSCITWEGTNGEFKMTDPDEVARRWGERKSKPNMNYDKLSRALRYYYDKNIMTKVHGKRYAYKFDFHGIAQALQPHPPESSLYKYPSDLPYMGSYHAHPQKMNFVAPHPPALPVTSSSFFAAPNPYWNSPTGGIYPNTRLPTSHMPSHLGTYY
Particulars: protein: recombinant; tags: N-terminal GST; dsDNA, one strand shown. The essentials: as §1

Another assay concerns the target ELF1 (Homo sapiens, UniProt P32519 1-619). Particulars: protein: recombinant; tags: N-terminal GST; dsDNA, one strand shown. The essentials:
as §1

The target of a further assay is T5, EHF (Homo sapiens, UniProt Q9NZC4 1-300).
T5 sequence: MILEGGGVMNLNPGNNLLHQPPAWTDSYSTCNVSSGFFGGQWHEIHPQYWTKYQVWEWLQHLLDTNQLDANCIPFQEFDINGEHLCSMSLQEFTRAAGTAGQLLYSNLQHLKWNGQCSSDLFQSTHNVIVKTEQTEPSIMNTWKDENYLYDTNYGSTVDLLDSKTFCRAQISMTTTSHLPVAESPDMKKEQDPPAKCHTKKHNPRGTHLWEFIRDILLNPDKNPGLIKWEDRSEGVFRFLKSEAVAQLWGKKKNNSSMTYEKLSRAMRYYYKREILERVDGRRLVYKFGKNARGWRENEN
As to conditions: protein: recombinant; tags: N-terminal GST; dsDNA, one strand shown. The essentials: as §1

Another assay addresses SPI1 (Homo sapiens, UniProt P17947 1-270). Particulars: protein: recombinant; tags: N-terminal GST; dsDNA, one strand shown. In short, it runs like this:
as §1

The target of a further assay is SPIB (Homo sapiens, UniProt Q01892 1-262). Particulars: protein: recombinant; tags: N-terminal GST; dsDNA, one strand shown. In short, it runs like this:
as §1

Another assay concerns the target T6, ELK3 (Homo sapiens, UniProt P41970 1-407).
T6 sequence: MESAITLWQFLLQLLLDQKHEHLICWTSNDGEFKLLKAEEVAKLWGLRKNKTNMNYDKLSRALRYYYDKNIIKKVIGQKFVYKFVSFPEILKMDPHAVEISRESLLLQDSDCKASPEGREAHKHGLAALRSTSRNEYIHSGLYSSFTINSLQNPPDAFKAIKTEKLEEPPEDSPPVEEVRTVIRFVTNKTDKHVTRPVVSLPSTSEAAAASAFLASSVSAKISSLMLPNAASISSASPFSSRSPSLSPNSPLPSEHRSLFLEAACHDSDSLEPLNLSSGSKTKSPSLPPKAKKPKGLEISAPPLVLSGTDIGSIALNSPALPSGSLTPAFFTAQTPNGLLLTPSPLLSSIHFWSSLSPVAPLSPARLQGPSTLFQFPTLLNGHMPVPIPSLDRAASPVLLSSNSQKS
Particulars: protein: recombinant; tags: N-terminal GST; dsDNA, one strand shown. The essentials:
as §1

The target in another assay is T7, FEV (Homo sapiens, UniProt Q99581 1-238).
T7 sequence: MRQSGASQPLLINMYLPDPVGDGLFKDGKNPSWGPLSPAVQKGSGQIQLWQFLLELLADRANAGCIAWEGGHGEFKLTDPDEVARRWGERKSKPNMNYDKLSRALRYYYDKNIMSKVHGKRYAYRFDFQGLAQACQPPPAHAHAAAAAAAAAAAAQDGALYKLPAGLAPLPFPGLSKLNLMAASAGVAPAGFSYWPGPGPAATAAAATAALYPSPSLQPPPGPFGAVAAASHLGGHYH
As to conditions: protein: recombinant; tags: N-terminal GST; dsDNA, one strand shown. The essentials:
as §1

A further assay has as its target ETV5 (Homo sapiens, UniProt P41161 1-510). As to conditions: protein: recombinant; tags: N-terminal GST; dsDNA, one strand shown. The essentials:
as §1

Another assay addresses HSF1 (Homo sapiens, UniProt Q00613 1-529). As to conditions: protein: recombinant; tags: N-terminal GST; chain copies: 3; dsDNA, one strand shown. In short, it runs like this: as §1
Another assay addresses T8, SPIC (Homo sapiens, UniProt Q8N5J4 1-248).
T8 sequence: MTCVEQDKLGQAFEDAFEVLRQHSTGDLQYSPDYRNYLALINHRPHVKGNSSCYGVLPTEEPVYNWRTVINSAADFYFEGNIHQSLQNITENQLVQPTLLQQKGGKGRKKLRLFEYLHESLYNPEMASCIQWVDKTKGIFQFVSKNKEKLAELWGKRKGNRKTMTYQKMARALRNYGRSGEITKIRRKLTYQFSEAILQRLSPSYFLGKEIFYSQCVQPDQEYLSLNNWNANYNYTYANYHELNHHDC
As to conditions: protein: recombinant; tags: N-terminal GST; dsDNA, one strand shown. The essentials: as §1

A further assay has as its target ELF4 (Homo sapiens, UniProt Q99607 1-663). Particulars: protein: recombinant; tags: N-terminal GST; dsDNA, one strand shown. The essentials: as §1
For the next assay, the target named is T9, ELK4 (Homo sapiens, UniProt P28324-2 1-405).
T9 sequence: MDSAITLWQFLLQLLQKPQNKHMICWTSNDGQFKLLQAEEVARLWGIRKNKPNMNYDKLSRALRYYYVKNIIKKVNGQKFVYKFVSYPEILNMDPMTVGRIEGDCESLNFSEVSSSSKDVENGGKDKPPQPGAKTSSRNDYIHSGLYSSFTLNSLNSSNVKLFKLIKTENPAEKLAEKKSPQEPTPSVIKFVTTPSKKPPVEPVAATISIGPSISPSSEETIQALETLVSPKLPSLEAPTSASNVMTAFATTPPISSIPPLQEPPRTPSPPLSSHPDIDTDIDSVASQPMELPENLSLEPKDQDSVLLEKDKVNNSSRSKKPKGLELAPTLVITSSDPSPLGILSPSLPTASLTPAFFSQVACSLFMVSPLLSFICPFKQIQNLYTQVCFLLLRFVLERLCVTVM
Particulars: protein: recombinant; tags: N-terminal GST; dsDNA, one strand shown. The essentials:
as §1

The target of another assay is T10, ETV2 (Homo sapiens, UniProt O00321 1-342).
T10 sequence: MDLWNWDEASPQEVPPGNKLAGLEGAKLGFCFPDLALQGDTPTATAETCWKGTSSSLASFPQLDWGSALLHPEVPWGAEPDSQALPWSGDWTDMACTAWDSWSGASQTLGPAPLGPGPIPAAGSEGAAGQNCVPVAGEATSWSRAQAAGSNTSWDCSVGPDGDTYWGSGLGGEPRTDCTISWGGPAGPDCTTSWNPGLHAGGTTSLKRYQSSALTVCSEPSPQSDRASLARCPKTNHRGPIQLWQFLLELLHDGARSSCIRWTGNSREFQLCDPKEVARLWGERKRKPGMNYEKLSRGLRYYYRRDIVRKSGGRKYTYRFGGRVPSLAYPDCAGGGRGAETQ
As to conditions: protein: recombinant; tags: N-terminal GST; dsDNA, one strand shown. The essentials: as §1

Another assay concerns the target T11, ELF3 (Homo sapiens, UniProt P78545 1-371).
T11 sequence: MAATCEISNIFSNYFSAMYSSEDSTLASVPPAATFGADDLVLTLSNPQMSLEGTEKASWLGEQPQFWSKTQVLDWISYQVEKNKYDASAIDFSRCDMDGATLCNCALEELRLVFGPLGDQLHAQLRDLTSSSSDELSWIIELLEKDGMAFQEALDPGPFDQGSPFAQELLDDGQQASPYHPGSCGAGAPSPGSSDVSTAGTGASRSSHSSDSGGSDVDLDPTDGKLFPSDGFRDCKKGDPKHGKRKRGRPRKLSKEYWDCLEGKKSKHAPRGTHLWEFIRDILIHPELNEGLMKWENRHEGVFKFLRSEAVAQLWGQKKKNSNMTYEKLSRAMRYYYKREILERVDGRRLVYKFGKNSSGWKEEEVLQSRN
Particulars: protein: recombinant; tags: N-terminal GST; dsDNA, one strand shown. The essentials: as §1

The next assay addresses CRX (Homo sapiens, UniProt O43186 1-299). As to conditions: protein: recombinant; tags: N-terminal GST; dsDNA, one strand shown. In short, it runs like this: as §1
For another assay, the target named is ETV1 (Homo sapiens, UniProt P50549 1-477). Particulars: protein: recombinant; tags: N-terminal GST; dsDNA, one strand shown. In short, it runs like this:
as §1

Chain of HSF1 (Q00613 whole entry): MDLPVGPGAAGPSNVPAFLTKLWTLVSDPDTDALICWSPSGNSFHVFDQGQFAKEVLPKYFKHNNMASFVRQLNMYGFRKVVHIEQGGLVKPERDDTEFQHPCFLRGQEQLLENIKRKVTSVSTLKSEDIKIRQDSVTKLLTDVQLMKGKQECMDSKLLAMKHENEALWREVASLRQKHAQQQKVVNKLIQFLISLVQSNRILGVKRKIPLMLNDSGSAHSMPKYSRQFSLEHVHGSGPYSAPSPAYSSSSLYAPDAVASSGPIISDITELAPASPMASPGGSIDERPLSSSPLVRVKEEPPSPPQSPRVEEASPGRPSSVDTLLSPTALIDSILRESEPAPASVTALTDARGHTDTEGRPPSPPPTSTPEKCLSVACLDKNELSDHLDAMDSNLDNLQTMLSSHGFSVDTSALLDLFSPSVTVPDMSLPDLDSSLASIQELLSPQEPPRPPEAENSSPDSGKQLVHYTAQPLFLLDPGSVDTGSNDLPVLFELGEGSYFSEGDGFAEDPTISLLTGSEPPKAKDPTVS
Chain of ETV5 (P41161 whole entry): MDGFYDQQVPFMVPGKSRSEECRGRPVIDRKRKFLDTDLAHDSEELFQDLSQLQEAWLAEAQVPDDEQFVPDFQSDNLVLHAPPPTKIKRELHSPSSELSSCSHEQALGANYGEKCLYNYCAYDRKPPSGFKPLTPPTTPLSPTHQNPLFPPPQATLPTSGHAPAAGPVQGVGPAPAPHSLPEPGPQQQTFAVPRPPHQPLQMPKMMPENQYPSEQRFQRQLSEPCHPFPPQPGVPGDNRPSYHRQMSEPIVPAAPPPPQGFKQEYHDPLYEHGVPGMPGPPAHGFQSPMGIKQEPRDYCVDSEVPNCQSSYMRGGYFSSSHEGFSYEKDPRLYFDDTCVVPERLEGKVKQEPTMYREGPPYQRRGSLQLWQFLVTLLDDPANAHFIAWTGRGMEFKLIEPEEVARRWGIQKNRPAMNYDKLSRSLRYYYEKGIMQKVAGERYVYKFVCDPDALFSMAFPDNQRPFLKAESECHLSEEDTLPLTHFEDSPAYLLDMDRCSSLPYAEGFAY
Chain of ELF4 (Q99607 whole entry): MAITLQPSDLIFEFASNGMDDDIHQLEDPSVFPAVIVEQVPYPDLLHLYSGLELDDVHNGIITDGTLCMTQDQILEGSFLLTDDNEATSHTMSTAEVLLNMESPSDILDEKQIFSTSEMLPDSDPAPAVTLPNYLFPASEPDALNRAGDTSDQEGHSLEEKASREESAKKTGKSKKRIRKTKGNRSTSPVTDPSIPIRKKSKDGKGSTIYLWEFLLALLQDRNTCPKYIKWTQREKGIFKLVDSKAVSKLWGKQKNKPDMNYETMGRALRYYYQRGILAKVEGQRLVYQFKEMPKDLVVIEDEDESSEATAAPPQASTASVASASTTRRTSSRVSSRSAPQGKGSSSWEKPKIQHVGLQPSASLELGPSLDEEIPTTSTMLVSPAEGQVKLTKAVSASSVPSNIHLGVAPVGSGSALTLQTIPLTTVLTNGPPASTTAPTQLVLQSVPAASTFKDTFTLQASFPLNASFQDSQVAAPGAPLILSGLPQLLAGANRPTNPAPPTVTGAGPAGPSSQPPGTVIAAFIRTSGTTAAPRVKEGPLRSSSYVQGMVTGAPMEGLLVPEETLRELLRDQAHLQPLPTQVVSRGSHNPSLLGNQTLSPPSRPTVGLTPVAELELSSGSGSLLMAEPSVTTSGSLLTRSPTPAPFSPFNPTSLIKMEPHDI
Chain of SPIB (Q01892 whole entry): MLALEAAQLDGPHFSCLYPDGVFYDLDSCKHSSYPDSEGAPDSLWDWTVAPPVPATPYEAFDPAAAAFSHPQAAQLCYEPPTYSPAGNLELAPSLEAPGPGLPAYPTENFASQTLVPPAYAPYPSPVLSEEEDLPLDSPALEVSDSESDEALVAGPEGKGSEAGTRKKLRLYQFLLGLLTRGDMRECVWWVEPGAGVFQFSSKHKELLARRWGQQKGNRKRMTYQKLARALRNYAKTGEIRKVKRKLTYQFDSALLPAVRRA
Chain of ETV1 (P50549 whole entry): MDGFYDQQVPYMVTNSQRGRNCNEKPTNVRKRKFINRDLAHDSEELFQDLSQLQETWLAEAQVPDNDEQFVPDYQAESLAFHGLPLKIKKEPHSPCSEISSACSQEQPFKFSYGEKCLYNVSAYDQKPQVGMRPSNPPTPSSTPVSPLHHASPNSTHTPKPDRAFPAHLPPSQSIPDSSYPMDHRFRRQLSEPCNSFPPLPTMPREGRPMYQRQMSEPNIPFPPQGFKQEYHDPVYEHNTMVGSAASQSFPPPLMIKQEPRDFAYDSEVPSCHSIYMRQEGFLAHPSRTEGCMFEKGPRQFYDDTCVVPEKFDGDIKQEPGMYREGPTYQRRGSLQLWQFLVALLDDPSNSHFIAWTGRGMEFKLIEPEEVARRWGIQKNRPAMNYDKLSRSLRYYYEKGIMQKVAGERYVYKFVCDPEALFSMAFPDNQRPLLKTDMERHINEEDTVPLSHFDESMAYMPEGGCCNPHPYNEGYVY
Chain of ELF1 (P32519 whole entry): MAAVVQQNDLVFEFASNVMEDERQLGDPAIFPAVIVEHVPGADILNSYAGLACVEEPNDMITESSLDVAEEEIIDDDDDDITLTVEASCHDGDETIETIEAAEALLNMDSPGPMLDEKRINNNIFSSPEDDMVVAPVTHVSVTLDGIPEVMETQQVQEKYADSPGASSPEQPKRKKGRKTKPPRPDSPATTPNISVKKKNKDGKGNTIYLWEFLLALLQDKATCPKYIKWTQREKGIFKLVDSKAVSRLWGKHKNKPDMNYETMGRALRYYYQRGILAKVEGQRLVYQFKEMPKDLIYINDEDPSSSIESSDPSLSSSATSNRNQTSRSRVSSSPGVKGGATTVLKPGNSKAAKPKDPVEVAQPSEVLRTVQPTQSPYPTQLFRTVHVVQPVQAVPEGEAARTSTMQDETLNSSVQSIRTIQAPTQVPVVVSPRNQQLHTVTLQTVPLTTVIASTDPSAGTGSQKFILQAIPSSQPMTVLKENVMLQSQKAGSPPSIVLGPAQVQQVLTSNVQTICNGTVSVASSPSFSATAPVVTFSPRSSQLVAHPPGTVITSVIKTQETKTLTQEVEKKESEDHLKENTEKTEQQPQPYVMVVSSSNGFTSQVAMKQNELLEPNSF
Chain of CRX (O43186 whole entry): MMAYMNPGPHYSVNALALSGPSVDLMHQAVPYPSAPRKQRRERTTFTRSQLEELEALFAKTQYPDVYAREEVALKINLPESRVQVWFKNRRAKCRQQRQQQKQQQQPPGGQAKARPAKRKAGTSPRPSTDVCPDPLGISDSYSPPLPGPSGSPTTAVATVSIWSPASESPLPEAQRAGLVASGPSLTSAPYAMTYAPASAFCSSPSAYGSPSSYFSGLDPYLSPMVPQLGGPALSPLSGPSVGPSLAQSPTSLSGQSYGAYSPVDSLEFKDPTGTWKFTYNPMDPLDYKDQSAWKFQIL

In the case of CCCTAA, the binding signal with FLI1 is 1.16 fold enrichment (6-mer frequency, TF over GST control); with ELK1, 1.19 fold enrichment (6-mer frequency, TF over GST control); with GABPA it was 1.15 fold enrichment (6-mer frequency, TF over GST control); in the assay with ERG, 1.17 fold enrichment (6-mer frequency, TF over GST control); in the assay with ELF1, 1.25 fold enrichment (6-mer frequency, TF over GST control); with EHF, 1.24 fold enrichment (6-mer frequency, TF over GST control). Besides, the binding signal is 1.2 fold enrichment (6-mer frequency, TF over GST control) with SPI1; 1.29 fold enrichment (6-mer frequency, TF over GST control) with SPIB; 1.28 fold enrichment (6-mer frequency, TF over GST control) in the assay with ELK3; 1.18 fold enrichment (6-mer frequency, TF over GST control) with FEV; 1.28 fold enrichment (6-mer frequency, TF over GST control) with ETV5; 1.29 fold enrichment (6-mer frequency, TF over GST control) in the assay with HSF1. For the same sequence, the binding signal with SPIC is 1.24 fold enrichment (6-mer frequency, TF over GST control); with ELF4 it was 1.28 fold enrichment (6-mer frequency, TF over GST control); with ELK4 it was 1.28 fold enrichment (6-mer frequency, TF over GST control); with ETV2, 1.23 fold enrichment (6-mer frequency, TF over GST control); in the assay with ELF3, 1.25 fold enrichment (6-mer frequency, TF over GST control); with CRX it was 1.71 fold enrichment (6-mer frequency, TF over GST control). In the assay with ETV1, the binding signal is 1.23 fold enrichment (6-mer frequency, TF over GST control).
